A number with no mark means an inactive call. Inconclusive results are not listed. Where a call stands in place of a potency, no number is given. Calls of active or inactive are those of the source. Unless noted, the call rests on the fitted dose curve; in most records, active means well fitted curve in the direction sought with a large enough effect in the repeat runs; inconclusive means weak or mixed curves; inactive means no such curve, though single readings can be large; an effect the other way counts as inactive or inconclusive.
Tests used:
[1] = qHTS assay to identify small molecule antagonists of the sonic hedgehog signaling (Shh) pathway (AID 1259369; calls by dose curve; further: nearly all actives have a fitted effect of over 45% in size)
How it was run: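 Cells are plated and held 4hr at 37 C, compounds (DMSO) are pinned in, conditioned medium is added to stimulate the pathway, and after 24hr luciferase reagent is added for 30min before luminescence is read.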

[2] = biological target: Estrogen receptor beta (Homo sapiens) (UniProt Q92731); assay: qHTS assay to identify small molecule agonists of the estrogen receptor beta (ER-beta) signaling pathway (AID 1259377; active means well fitted activation curve with a large enough effect in the signal ratio in the repeat runs, not every such curve was filed as active; the % refers to the signal ratio; further: potency means the concentration at half of the fitted maximal effect)
How it was run: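 Reporter cells (HEK293T, ER-beta-UAS-bla) receive compounds or DMSO after a 6 hr pre-incubation. They then incubate 16 hr at 37C/5% CO2, and fluorescence from LiveBLAzer B/G substrate is measured after 2 hours at room temperature.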

[3] = biological target: Estrogen receptor beta (Homo sapiens) (UniProt Q92731); assay: qHTS assay to identify small molecule antagonists of the estrogen receptor beta (ER-beta) signaling pathway (AID 1259378; active means well fitted inhibition curve with a large enough effect in the signal ratio in the repeat runs, not every such curve was filed as active; the % refers to the signal ratio)
How it was run: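 ER-beta-UAS-bla HEK293T cells in 2% charcoal-stripped FBS medium treated with compound plus 1nM final 17-beta-estradiol for 16 hr at 37C. Beta-lactamase reporter read by FRET substrate fluorescence after 2 hours at room temperature.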

[4] = qHTS assay to identify small molecule agonists of the androgen receptor (AR) signaling pathway in the presence of an antagonist - cell viability counter screen (AID 1259379);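 further: MDA-kb2 human breast cancer cells carrying an MMTV luciferase reporter; series mostly up to about 92 µM; nearly all actives have a fitted effect of over 25% in size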
How it was run: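 Cytotoxicity is assessed by CellTiter-Fluor in MDA-kb2 cells carrying an MMTV-driven luciferase reporter. Cells receive 3.0uM nilutamide plus compounds at 15 concentrations and incubate 16 hr at 37C without CO2 before fluorescence reading.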

[5] = qHTS assay to identify small molecule agonists of the estrogen receptor beta (ER-beta) signaling pathway - cell viability counter screen (AID 1259380); further: nearly all actives have a fitted effect of over 30% in size
How it was run: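 Cytotoxicity is measured in parallel with the reporter screen: after 16 hr compound exposure at 37C and a 2 hr LiveBLAzer step, CellTiter-Glo is added to the same ER-beta-UAS-bla HEK293T wells and luminescence read after 30 min.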

[6] = qHTS assay to identify small molecule antagonists of the estrogen receptor beta (ER-beta) signaling pathway - cell viability counter screen (AID 1259382); further: series mostly up to about 92 µM; nearly all actives have a fitted effect of over 55% in size
How it was run: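 Cytotoxicity counter screen multiplexed with the beta-lactamase antagonist assay: GripTite HEK293T ER-beta-bla cells were treated 16 hr with test chemicals in the presence of 1nM 17-beta-estradiol, and viability was measured by CellTiter-Glo.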

[7] = qHTS assay to identify small molecule agonists or antagonists of the thyroid stimulating hormone receptor (TSHR) signaling pathway - wild type cell line counter screen (AID 1259384; calls by dose curve)
How it was run: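 Wild-type Hek293 cells, 800/well, 18 h at 37C, then compound with Ro20-1724 for 30 min RT. cAMP by HTRF (cAMP-d2/anti-cAMP cryptate), 1 h RT, fluorescence read. 15 concentrations, triplicates.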

[8] = biological target: Thyrotropin receptor (Homo sapiens) (UniProt P16473); assay: qHTS assay to identify small molecule antagonists of the thyroid stimulating hormone receptor (TSHR) signaling pathway (AID 1259385; calls by dose curve; further: nearly all actives have a fitted effect of over 20% in size)
How it was run: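 TSHR-HEK293 cells (800/well) plated 18 h, then compounds with Ro20-1724 and TSH at 1.5 ng/mL final, 30 min at room temperature. cAMP quantified by HTRF (cAMP-d2/anti-cAMP-cryptate, 1 h); 15 concentrations in triplicate.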

[9] = biological target: Progesterone receptor (Homo sapiens) (UniProt P06401); assay: qHTS assay to identify small molecule agonists of the progesterone receptor (PR) signaling pathway (AID 1346784; calls by dose curve; further: nearly all actives have a fitted effect of over 30% in size)
How it was run: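 Reporter assay, GripTite PR-UAS-bla HEK 293T cells: 16 hr exposure to DMSO-dissolved compounds at 37C, 5% CO2, in steroid-depleted (2% charcoal-stripped FBS) medium; beta-lactamase measured by FRET fluorescence.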

[10] = biological target: Progesterone receptor (Homo sapiens) (UniProt P06401); assay: qHTS assay to identify small molecule antagonists of the progesterone receptor (PR) signaling pathway (AID 1346795; active means well fitted inhibition curve with a large enough effect in the signal ratio in the repeat runs, not every such curve was filed as active; the % refers to the signal ratio; further: potency means the concentration at half of the fitted maximal effect)
How it was run: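 Stimulus R5020 at 1 nM final; cells HEK293T PR-UAS-bla; medium with 2% charcoal-stripped FBS; compound exposure 16 hr at 37C, 5% CO2; detection by FRET beta-lactamase substrate, 2 hr, room temperature.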

[11] = qHTS assay to identify small molecule agonists of the progesterone receptor (PR) signaling pathway - cell viability counter screen (AID 1346799; calls by dose curve; further: nearly all actives have a fitted effect of over 45% in size)
How it was run: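 Multiplexed viability read: CellTiter-Glo luminescence, 30 min RT, following LiveBLAzer FRET measurement on PR-UAS-bla HEK293T cells exposed to compounds 16 hr.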

[12] = qHTS assay to identify small molecule antagonists of the TGF-beta/Smad signaling pathway - cell viability counter screen (AID 1346824); further: nearly all actives have a fitted effect of over 50% in size
How it was run: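 SBE-bla HEK 293T cells, incubated overnight, then compound plus 0.25 ng/mL TGF-beta1 (stock added) for 5 hr at 37 C. Viability was read in the same wells by CellTiter-Glo luminescence after 30 min at room temperature.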

[13] = qHTS assay to identify small molecule agonists of the TGF-beta/Smad signaling pathway - cell viability counter screen (AID 1346829); further: top concentration of the series differs between compounds; nearly all actives have a fitted effect of over 45% in size
How it was run: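 SBE-bla HEK 293T cells plated overnight, compound exposure 5 hr at 37 C. Viability read in the same wells by CellTiter-Glo luminescence after 30 min at room temperature, following the beta-lactamase read.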

[14] = qHTS assay to identify small molecule agonists of the TGF-beta/Smad signaling pathway (AID 1346859; active means well fitted activation curve with a large enough effect in the signal ratio in the repeat runs, not every such curve was filed as active; the % refers to the signal ratio; further: series mostly up to about 77 µM)
How it was run: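 Screening used HEK 293T SBE-bla cells at 4,000/well. Test agents: 5 hr, 37 C. Detection: FRET substrate, 2 hr RT, then excitation 405 nm with emissions at 460 and 530 nm.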

[15] = biological target: Thyrotropin-releasing hormone receptor (Homo sapiens) (UniProt P34981); assay: qHTS assay to identify small molecule antagonists of the thyrotropin-releasing hormone receptor (TRHR) signaling pathway (AID 1346877; active means well fitted inhibition curve with a large enough effect in the repeat runs, not every such curve was filed as active; further: series mostly up to about 51 µM)
How it was run: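 Antagonism is measured as suppression of the calcium response to 1 nM TRH in TRHR-HEK293 cells that have been dye-loaded for 2 h at 37 °C after overnight plating. Each compound is tested at 15 concentrations in triplicate.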

[16] = biological target: Thyrotropin-releasing hormone receptor (Homo sapiens) (UniProt P34981); assay: qHTS assay to identify small molecule agonists of the thyrotropin-releasing hormone receptor (TRHR) signaling pathway (AID 1346891; calls by dose curve; further: series mostly up to about 58 µM)
How it was run: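 Readout was intracellular calcium fluorescence in TRHR-Hek293 cells. Cells were incubated 18 h, dye-loaded 2 h at 37 °C, and treated with compound in agonist mode.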

[17] = biological target: Estrogen receptor (Homo sapiens) (UniProt P03372); assay: qHTS assay to identify small molecule agonists of the estrogen receptor alpha (ER-alpha) signaling pathway in the presence of an antagonist (AID 1259383; calls by dose curve; further: top concentration of the series differs between compounds; nearly all actives have a fitted effect of over 15% in size)
How it was run: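 Agonist-mode confirmation in the presence of the ER antagonist ICI-182,780 at 10.0nM final. Breast-derived VM7Luc4E2 reporter cells were exposed to compounds for 22hr, and ERE-driven luciferase was quantified by luminescence.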

[18] = qHTS assay to identify small molecule antagonists of the progesterone receptor (PR) signaling pathway - cell viability counter screen (AID 1346798); further: series mostly up to about 92 µM; nearly all actives have a fitted effect of over 50% in size
How it was run: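 In the same plates used for the beta-lactamase readout, cell viability of compound- and R5020-treated PR-UAS-bla HEK293T cells (16 hr, 37C) was assessed by CellTiter-Glo luminescence.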

[19] = qHTS assay to identify small molecule agonists of the estrogen receptor alpha (ER-alpha) signaling pathway in the presence of an antagonist - cell viability counter screen (AID 1259386);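 further: series mostly up to about 92 µM; cells exposed to compounds for 22 h at 37 °C before the viability read; nearly all actives have a fitted effect of over 30% in size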
How it was run: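 Cytotoxicity was measured in parallel with the ERE-luciferase agonist screen, in the same wells. The cells were VM7Luc4E2, which endogenously express ER-alpha, and treatment was with compounds plus 10.0nM ICI-182,780 for 22hr.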

[20] = biological target: Androgen receptor (Homo sapiens) (UniProt P10275); assay: qHTS assay to identify small molecule agonists of the androgen receptor (AR) signaling pathway in the presence of an antagonist (AID 1259381; calls by dose curve; further: nearly all actives have a fitted effect of over 15% in size)
How it was run: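 Agonist-mode confirmation screen: human MDA-kb2 cells stably expressing luciferase under an MMTV promoter bearing AR and GR response elements, co-treated with 3.0uM nilutamide (final). Luminescence measured after 16hr compound incubation.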

Estrogen receptor beta (Homo sapiens), sequence (Q92731 whole entry, looked up): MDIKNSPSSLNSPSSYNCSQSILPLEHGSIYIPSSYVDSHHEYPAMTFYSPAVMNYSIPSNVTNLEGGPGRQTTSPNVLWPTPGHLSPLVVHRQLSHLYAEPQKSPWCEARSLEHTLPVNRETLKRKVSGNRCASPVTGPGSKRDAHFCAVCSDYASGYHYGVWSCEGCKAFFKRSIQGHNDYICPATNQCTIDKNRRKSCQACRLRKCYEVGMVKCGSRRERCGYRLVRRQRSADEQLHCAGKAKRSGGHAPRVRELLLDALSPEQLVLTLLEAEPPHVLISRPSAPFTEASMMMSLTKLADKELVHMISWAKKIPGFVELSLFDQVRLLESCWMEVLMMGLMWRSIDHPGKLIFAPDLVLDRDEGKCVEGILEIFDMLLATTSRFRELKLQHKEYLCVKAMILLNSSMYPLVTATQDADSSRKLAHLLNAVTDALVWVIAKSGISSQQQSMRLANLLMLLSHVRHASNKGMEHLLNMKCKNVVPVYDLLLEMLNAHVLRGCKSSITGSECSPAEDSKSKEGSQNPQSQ
Progesterone receptor (Homo sapiens), sequence (P06401 whole entry, looked up): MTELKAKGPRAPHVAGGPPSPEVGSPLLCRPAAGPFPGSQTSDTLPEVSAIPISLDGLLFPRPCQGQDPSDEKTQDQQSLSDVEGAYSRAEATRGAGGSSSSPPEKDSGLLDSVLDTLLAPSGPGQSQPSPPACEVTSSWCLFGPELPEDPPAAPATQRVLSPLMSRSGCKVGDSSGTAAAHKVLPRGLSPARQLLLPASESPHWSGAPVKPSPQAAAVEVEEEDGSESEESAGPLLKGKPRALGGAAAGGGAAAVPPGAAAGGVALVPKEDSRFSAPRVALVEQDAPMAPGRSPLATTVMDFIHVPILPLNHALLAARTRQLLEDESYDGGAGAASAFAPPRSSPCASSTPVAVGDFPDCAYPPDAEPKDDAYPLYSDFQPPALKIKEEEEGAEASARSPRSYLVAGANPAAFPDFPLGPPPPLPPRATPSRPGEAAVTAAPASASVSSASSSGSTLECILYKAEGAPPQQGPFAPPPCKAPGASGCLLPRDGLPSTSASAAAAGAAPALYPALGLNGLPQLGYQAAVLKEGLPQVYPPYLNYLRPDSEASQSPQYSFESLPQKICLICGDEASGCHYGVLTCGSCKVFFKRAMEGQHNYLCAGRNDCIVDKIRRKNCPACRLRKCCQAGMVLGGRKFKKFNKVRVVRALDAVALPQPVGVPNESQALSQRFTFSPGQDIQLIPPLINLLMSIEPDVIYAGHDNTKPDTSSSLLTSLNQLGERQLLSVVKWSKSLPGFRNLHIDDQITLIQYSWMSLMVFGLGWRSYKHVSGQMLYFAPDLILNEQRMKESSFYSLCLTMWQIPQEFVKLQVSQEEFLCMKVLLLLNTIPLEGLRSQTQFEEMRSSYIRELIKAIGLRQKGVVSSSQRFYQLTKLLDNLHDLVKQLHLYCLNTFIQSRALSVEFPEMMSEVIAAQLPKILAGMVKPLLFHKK
Thyrotropin-releasing hormone receptor (Homo sapiens), sequence (P34981 whole entry, looked up): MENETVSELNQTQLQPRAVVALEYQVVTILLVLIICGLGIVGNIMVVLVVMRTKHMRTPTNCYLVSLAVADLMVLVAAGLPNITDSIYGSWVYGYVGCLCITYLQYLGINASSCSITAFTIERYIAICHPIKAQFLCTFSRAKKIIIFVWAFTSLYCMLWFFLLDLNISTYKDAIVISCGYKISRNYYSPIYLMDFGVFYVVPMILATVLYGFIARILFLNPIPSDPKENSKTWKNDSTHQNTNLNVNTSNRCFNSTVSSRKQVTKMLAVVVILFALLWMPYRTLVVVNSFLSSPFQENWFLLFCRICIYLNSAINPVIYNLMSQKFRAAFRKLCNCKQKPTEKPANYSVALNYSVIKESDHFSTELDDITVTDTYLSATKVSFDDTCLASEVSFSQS
Thyrotropin receptor (Homo sapiens), sequence (P16473 whole entry, looked up): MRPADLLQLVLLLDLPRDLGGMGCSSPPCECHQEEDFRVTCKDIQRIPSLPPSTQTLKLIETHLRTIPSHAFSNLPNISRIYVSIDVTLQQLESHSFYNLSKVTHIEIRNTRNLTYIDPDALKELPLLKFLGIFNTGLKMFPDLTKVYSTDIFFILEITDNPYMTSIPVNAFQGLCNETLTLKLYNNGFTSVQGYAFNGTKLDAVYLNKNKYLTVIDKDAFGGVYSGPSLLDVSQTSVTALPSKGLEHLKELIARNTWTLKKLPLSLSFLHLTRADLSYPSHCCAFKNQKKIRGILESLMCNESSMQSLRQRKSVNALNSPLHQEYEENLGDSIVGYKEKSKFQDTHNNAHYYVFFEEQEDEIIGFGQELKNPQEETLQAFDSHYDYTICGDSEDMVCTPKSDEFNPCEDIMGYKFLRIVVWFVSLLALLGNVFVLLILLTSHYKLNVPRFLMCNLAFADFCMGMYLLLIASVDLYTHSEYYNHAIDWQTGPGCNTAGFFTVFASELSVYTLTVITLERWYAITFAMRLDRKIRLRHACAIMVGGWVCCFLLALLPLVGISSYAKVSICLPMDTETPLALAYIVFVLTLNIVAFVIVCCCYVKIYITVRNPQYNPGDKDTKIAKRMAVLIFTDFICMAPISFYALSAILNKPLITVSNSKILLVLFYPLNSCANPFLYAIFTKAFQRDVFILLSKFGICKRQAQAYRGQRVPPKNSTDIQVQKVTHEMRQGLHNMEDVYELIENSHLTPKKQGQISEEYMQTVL
Estrogen receptor (Homo sapiens), sequence (P03372 whole entry, looked up): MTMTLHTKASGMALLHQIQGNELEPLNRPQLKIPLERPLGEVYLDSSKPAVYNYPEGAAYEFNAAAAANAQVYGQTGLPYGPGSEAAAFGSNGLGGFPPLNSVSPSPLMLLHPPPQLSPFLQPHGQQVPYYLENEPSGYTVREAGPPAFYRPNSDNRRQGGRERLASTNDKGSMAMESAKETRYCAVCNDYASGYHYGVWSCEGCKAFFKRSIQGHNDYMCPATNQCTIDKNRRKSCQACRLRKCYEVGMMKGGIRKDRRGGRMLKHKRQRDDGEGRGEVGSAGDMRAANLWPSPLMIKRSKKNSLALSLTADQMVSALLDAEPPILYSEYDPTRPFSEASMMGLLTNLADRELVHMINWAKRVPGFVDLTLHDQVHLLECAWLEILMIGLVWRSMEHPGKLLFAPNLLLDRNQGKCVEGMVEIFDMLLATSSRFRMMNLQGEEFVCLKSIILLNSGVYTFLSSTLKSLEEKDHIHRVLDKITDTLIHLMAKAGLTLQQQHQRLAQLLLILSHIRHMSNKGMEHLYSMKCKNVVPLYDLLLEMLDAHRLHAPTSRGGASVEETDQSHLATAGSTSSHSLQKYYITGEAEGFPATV
Androgen receptor (Homo sapiens), sequence (P10275 whole entry, looked up): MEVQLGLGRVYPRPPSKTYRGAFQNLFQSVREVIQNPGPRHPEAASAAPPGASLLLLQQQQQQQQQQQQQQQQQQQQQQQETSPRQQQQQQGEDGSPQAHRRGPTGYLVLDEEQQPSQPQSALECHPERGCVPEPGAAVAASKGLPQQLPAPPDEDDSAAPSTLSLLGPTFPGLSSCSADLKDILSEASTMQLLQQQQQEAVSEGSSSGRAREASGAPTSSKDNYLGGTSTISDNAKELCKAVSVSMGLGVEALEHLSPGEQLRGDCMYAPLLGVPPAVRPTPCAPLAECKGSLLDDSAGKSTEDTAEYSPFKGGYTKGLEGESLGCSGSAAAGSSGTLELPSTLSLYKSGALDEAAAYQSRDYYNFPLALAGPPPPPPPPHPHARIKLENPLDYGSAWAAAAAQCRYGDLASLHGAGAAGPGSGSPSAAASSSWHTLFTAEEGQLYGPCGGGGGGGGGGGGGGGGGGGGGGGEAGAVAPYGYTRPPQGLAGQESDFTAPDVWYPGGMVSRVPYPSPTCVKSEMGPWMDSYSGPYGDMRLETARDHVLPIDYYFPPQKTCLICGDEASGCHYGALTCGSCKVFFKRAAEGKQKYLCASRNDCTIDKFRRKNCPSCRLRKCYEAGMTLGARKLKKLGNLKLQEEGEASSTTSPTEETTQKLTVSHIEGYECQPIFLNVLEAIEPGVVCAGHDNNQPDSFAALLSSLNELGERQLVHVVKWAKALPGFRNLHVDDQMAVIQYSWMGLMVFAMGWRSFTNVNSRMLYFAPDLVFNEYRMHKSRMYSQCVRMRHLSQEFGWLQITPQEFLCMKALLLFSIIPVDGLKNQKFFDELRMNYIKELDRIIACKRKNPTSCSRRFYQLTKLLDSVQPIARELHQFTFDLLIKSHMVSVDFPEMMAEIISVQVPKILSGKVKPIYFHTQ

Structure (SMILES) | Potency [1] | Potency [2] | outcome [3] | Potency [4] | Potency [5] | Potency [6] | outcome [7] | outcome [8] | Potency [9] | Potency [10] | Potency [11] | outcome [12] | Potency [13] | outcome [14] | Potency [15] | outcome [16] | Potency [17] | Potency [18] | Potency [19] | Potency [20]
CCC(=O)c1ccc(Cl)cc1 | inactive | inactive | inactive | inactive | inactive | inactive | inactive | inactive | inactive | inactive | inactive | inactive | inactive | inactive | inactive | inactive | – | – | – | –
CN(C)CCc1c[nH]c2cccc(OP(=O)(O)O)c12 | inactive | inactive | inactive | inactive | inactive | inactive | – | – | inactive | inactive | inactive | inactive | inactive | inactive | inactive | inactive | inactive | inactive | – | –
CCNP(=S)(OC)O/C(C)=C/C(=O)OC(C)C (stereo not drawn) | inactive | inactive | inactive | inactive | inactive | inactive | – | – | inactive | – | inactive | – | inactive | inactive | inactive | inactive | inactive | – | inactive | –
OCC(Cl)CCl (stereo not drawn) | inactive | inactive | inactive | inactive | inactive | inactive | – | – | inactive | – | inactive | inactive | inactive | inactive | inactive | inactive | inactive | inactive | inactive | –
CC(C)c1ccc(O)cc1 | inactive | inactive | inactive | inactive | inactive | inactive | inactive | – | inactive | inactive | inactive | inactive | inactive | inactive | inactive | inactive | – | inactive | inactive | –
CC(C)(C1CCC(O)CC1)C1CCC(O)CC1 (stereo not drawn) | inactive | 21.7 µM (active) | inactive | inactive | inactive | inactive | – | – | inactive | 27.3 µM (active) | inactive | inactive | inactive | inactive | – | – | inactive | – | – | –
NC(=O)CS(=O)C(c1ccccc1)c1ccccc1 (stereo not drawn) | inactive | inactive | inactive | inactive | – | inactive | inactive | inactive | inactive | inactive | inactive | inactive | inactive | inactive | inactive | inactive | inactive | inactive | inactive | –
O=C(O)C(Cl)Br (stereo not drawn) | inactive | inactive | inactive | inactive | – | inactive | inactive | – | inactive | inactive | inactive | inactive | inactive | inactive | inactive | inactive | – | inactive | inactive | –
CC(C)(N)Cc1ccccc1Cl | inactive | inactive | inactive | inactive | – | inactive | inactive | – | inactive | inactive | – | inactive | inactive | inactive | inactive | inactive | inactive | – | inactive | inactive
CC(C)(C)C(=O)C(Cl)Cl | inactive | inactive | inactive | inactive | inactive | inactive | inactive | inactive | inactive | inactive | inactive | – | inactive | inactive | inactive | inactive | – | inactive | – | –
C=CC(=O)OCCN(C)C | inactive | inactive | inactive | inactive | inactive | inactive | – | – | inactive | inactive | inactive | – | inactive | inactive | – | – | – | inactive | inactive | –
CCCOC(=O)Cc1ccc(OCC(=O)N(CC)CC)c(OC)c1 | inactive | inactive | inactive | inactive | inactive | inactive | inactive | inactive | inactive | – | inactive | inactive | inactive | inactive | inactive | inactive | – | inactive | inactive | –
CC(=NC#N)N(C)Cc1ccc(Cl)nc1 | inactive | inactive | inactive | inactive | inactive | inactive | inactive | – | inactive | inactive | inactive | inactive | inactive | inactive | inactive | inactive | – | inactive | – | –
N[C@@H](Cc1ccc(Oc2cc(I)c(O)c(I)c2)c(I)c1)C(=O)O | inactive | inactive | inactive | inactive | inactive | inactive | – | – | inactive | – | – | inactive | inactive | inactive | inactive | inactive | inactive | inactive | inactive | –
C=CCc1cc(OC)c2c(c1)OCO2 | inactive | inactive | inactive | inactive | inactive | inactive | inactive | inactive | inactive | – | inactive | – | inactive | inactive | inactive | inactive | – | inactive | inactive | –
CC(C)[C@]12CC(=O)[C@H](C)[C@H]1C2 | inactive | inactive | inactive | inactive | inactive | inactive | inactive | – | inactive | – | inactive | – | inactive | inactive | – | – | – | – | – | –
[P]#[In] | inactive | inactive | inactive | inactive | inactive | inactive | inactive | inactive | – | – | inactive | inactive | inactive | inactive | inactive | inactive | – | – | inactive | –
BrCCc1ccccc1 | inactive | inactive | inactive | inactive | inactive | inactive | inactive | inactive | inactive | inactive | inactive | – | inactive | inactive | inactive | inactive | – | inactive | inactive | –
